NLRP3 yeast inh: NALP3 inhibition in yeast. Yeast reconstituted NLRP3/ASC/caspase-1, beta-gal luminescence, 24 h. inhibition, % at 10 µM. 330,000 tested, 0.39% active. AID 2825;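 active = inhibition of 50% or more; inactive = inhibition below 50%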;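 also: plate controls were induced DMSO wells for no effect and uninduced yeast grown without galactose for full effect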
tim10-1 inh: growth inhibitors of tim10-1 mutant yeast | S. cerevisiae tim10-1 ts strain growth, BacTiter-Glo, 24 h | inhibition, % at 20 µM | 330,000 tested, 2.2% active;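 active = inhibition of at least 40%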;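 also: mutant grown at 25 °C; 0% = DMSO wells with yeast and 100% = wells holding no yeast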
TIM10 inh: inhibits growth of TIM10 yeast strain. S. cerevisiae TIM10 strain growth, BacTiter-Glo luminescence, 24 h. inhibition, % at 10 µM. 330,000 tested, 1.4% active. AID 463195;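 active = inhibition of 40% or more at the single tested concentration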;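 also: wild-type TIM10 isogenic control strain grown at permissive 25 °C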
SKKanGAS inh: blocks kanamycin growth of S. pyogenes SKKanGAS strain; inhibition, % at 7.5 µM; BacTiter-Glo, 6 h; 300,000 tested, 1.3% active;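 active = mean replicate score, as percent of positive control median, at least 50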;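 also: strain carries kanamycin resistance gene driven by streptokinase promoter and grows in 40 µg/ml kanamycin; loss of luminescence reflects streptokinase promoter inhibition or plain growth inhibition; 0% = median of DMSO wells and 100% = positive control at its reference dose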
PfHsp90 set2: inhibits growth of yeast expressing Plasmodium falciparum Hsp90; 310,000 tested, 0.32% active; AID 504621; inhibition, % at 9.4 µM; S. cerevisiae expressing PfHsp90, BacTiter-Glo ATP, 48 h; yeast lacking PDR1 and PDR3 efflux regulators;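 active = every replicate shows inhibition above about 80%, whatever the replicate mean, limit read from the data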;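 also: 0% = DMSO neutral controls and 100% = 20 µM radicicol positive controls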
tim23-1 inh: tim23-1 yeast growth inhibition | S. cerevisiae tim23-1 growth, BacTiter-Glo luminescence, 24 h | inhibition, % at 20 µM | 330,000 tested, 1.3% active | AID 463212;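 active = growth inhibition of the mutant yeast at or above 50%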;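 also: temperature-sensitive mutant grown at 25 °C; plate controls were DMSO-treated mutant yeast for no effect and medium wells lacking yeast for full effect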
NALP3 yeast conf: confirmation of NALP3 inhibitors in yeast. shares compounds with NLRP3 yeast inh. yeast expressing human NALP3, luminescence. AID 435006. inhibition, % at 10 µM. 1,300 tested, 81% active; in the data active = inhibition above about 48%
Casp1-ASC yeast: counter-screen for NALP3 inhibitors: yeast caspase-1-ASC. 1,000 tested, 66% active. yeast expressing Caspase-1-ASC, luminescence counter screen. AID 488784. shares compounds with NLRP3 yeast inh. inhibition, % at 10 µM
NALP3 yeast rt: yeast NALP3 inhibition, confirmed on retest | shares compounds with NLRP3 yeast inh | yeast expressing human NALP3, luminescence read-out | inhibition, % at 10 µM | 1,000 tested, 53% active | AID 488794
tim10-1 conf: tim10-1 yeast growth inhibition, confirmed; shares compounds with tim10-1 inh; S. cerevisiae tim10-1 ts strain growth, BacTiter-Glo, 24 h; inhibition, % at 20 µM; 7,400 tested, 56% active; AID 463213;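 active = inhibition of yeast growth at or above a set limit in either of two repeat tests at 20 µM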;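 also: tim10-1 mutant grown at permissive 25 °C to find synthetic lethal compounds; 0% = DMSO yeast wells and 100% = medium wells without yeast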
TIM10 conf: confirmation of TIM10 yeast growth inhibitors | 4,600 tested, 63% active | S. cerevisiae tim10 strain growth, BacTiter-Glo luminescence, 24 h | inhibition, % at 10 µM | AID 463215 | shares compounds with TIM10 inh;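 active = inhibition of yeast growth at or above a set limit in either of two replicates at 10 µM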;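 also: this counterscreen used the strain with wild-type TIM10; 0% = yeast with DMSO and 100% = medium wells lacking yeast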
tim23-1 conf: confirmation of tim23-1 mutant yeast growth inhibitors; shares compounds with tim23-1 inh; S. cerevisiae tim23-1 growth, BacTiter-Glo luminescence, 24 h; inhibition, % at 20 µM; 4,400 tested, 83% active;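 active = inhibition above about 39% in either of two replicate wells at 20 µM, limit read from the data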;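 also: temperature-sensitive tim23-1 mutant grown at 25 °C; 0% = DMSO wells with yeast and 100% = medium wells without yeast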
* = called active by the depositor. The list is not random: actives were taken first. Their share in the collection is about 4.6%. Rule as the data show it, unless noted: active = inhibition above about 50%; inactive = the rest.

O=C(/C=C/c1cccc(F)c1)N1CCN(c2ccccn2)CC1 was read as NLRP3 yeast inh 22.2, tim10-1 inh 7.0, TIM10 inh 1.7, SKKanGAS inh 2.4, PfHsp90 set2 -6.6 and tim23-1 inh 14.6.
O=C(NCCC1=CCCCC1)c1c(O)nc2sccn2c1=O was read as NLRP3 yeast inh 66.7*, tim10-1 inh 42.3*, TIM10 inh 35.5, SKKanGAS inh 31.0, tim23-1 inh 74.9*, NALP3 yeast conf 78.7*, Casp1-ASC yeast 47.6, NALP3 yeast rt 55.8*, tim10-1 conf 1.1 and tim23-1 conf 61.6*.
CCOc1cccc(C(=O)NC(=S)NCc2cccnc2)c1 was read as NLRP3 yeast inh 10.7, tim10-1 inh 13.3, TIM10 inh 5.2, SKKanGAS inh 20.5, PfHsp90 set2 -28.1 and tim23-1 inh 25.4.
O=C(CCl)N(CCc1ccccc1)CCc1ccccc1 was read as NLRP3 yeast inh -1.6, tim10-1 inh -78.4, TIM10 inh -34.8, SKKanGAS inh 18.8, PfHsp90 set2 -4.7 and tim23-1 inh 48.7.
Screening CCCC1CCC(c2ccc(C(=O)NN)cc2)CC1 (configuration not stated) returned NLRP3 yeast inh 51.5*, tim10-1 inh 31.7, TIM10 inh 47.3*, SKKanGAS inh 1.3, PfHsp90 set2 2.8, tim23-1 inh 54.7*, NALP3 yeast conf 35.0, TIM10 conf 32.5* and tim23-1 conf 18.2.
`Cc1cc(C(=O)NC2CCCN(Cc3ccccc3F)C2)n[nH]1` (configuration not stated) gave NLRP3 yeast inh 6.0, tim10-1 inh 1.1, TIM10 inh 4.5, SKKanGAS inh -0.2, PfHsp90 set2 -4.5 and tim23-1 inh 3.1.
COc1c(OC(C)=O)c(=O)n2c3ccccc3c3ccnc1c32 was read as NLRP3 yeast inh 70.7*, tim10-1 inh 70.1*, TIM10 inh 72.6*, SKKanGAS inh -8.3, PfHsp90 set2 -8.3, tim23-1 inh 83.0*, NALP3 yeast conf 75.2*, Casp1-ASC yeast 25.8, NALP3 yeast rt 63.9*, tim10-1 conf 63.6*, TIM10 conf 80.0* and tim23-1 conf 66.6*.
Screening O=C(COC(=O)c1cc(=O)[nH]c2ccccc12)NCc1ccccc1Cl returned NLRP3 yeast inh 13.6, tim10-1 inh -2.5, TIM10 inh 2.0 and tim23-1 inh -9.0.
Screening O=C(NCCCc1ccccc1)c1c(O)nc2sccn2c1=O returned NLRP3 yeast inh 63.4*, tim10-1 inh 35.5, TIM10 inh 31.2, SKKanGAS inh 4.8, PfHsp90 set2 14.6, tim23-1 inh 70.1*, NALP3 yeast conf 77.4*, Casp1-ASC yeast 39.4, NALP3 yeast rt 59.0* and tim23-1 conf 54.0*.
For CSc1nc2cc(Oc3cccc(Cl)c3Cl)c(Cl)cc2[nH]1 the results were NLRP3 yeast inh 82.9*, tim10-1 inh 53.0*, TIM10 inh 55.2*, SKKanGAS inh 96.0*, PfHsp90 set2 109.0*, tim23-1 inh 74.5*, NALP3 yeast conf 90.9*, Casp1-ASC yeast 96.5*, NALP3 yeast rt 95.3*, tim10-1 conf 50.8*, TIM10 conf 65.3* and tim23-1 conf -20.9.
`CN1CCN(c2cc(-c3ccccc3)nc3cc(-c4ccc(F)cc4)nn23)CC1` gave NLRP3 yeast inh 52.0*, tim10-1 inh 10.7, TIM10 inh 33.6, SKKanGAS inh 11.2, tim23-1 inh 55.3*, NALP3 yeast conf 63.0*, Casp1-ASC yeast 67.8*, NALP3 yeast rt 65.8* and tim23-1 conf 43.1*.
Screening CCN(CC)c1ccc(/C=C2\SC(=O)N(C(C)C)C2=O)o1 returned NLRP3 yeast inh 52.0*, tim10-1 inh 61.9*, TIM10 inh 57.0*, SKKanGAS inh -3.9, tim23-1 inh 60.1*, NALP3 yeast conf 43.6, Casp1-ASC yeast 56.2*, NALP3 yeast rt 49.4, tim10-1 conf 43.5*, TIM10 conf 63.7* and tim23-1 conf 74.2*.
For O=C(NCCC1=CCCCC1)c1c(O)nc2ccccn2c1=O the results were NLRP3 yeast inh 63.4*, tim10-1 inh 51.3*, TIM10 inh 30.5, SKKanGAS inh 3.1, PfHsp90 set2 -22.4, tim23-1 inh 55.9*, NALP3 yeast conf 76.3*, Casp1-ASC yeast 51.6*, NALP3 yeast rt 55.1*, tim10-1 conf -6.4 and tim23-1 conf 56.4*.
For Cc1c(Cl)sn(-c2ccc(Cl)cc2)c1=O the results were NLRP3 yeast inh 56.0*, tim10-1 inh 96.4*, TIM10 inh 97.2*, PfHsp90 set2 110.9*, tim23-1 inh 55.3*, NALP3 yeast conf 34.1, Casp1-ASC yeast 69.0*, NALP3 yeast rt 49.5, tim10-1 conf 98.2*, TIM10 conf 99.5* and tim23-1 conf 99.3*.
Screening CN1CCN(S(=O)(=O)c2ccc(SCCOc3ccc(Cl)cc3)nc2)CC1 returned NLRP3 yeast inh 73.7*, tim10-1 inh 39.2, TIM10 inh 64.7*, PfHsp90 set2 3.0, tim23-1 inh 60.9*, NALP3 yeast conf 74.3*, Casp1-ASC yeast 22.9, NALP3 yeast rt 17.9, TIM10 conf 68.9* and tim23-1 conf 38.6*.
`Cc1cc(C)cc(NC(=O)CSc2nc3c(c(=O)[nH]2)CN(Cc2ccc(F)cc2)CC3)c1` gave NLRP3 yeast inh 1.2, tim10-1 inh -10.3, TIM10 inh 12.0, SKKanGAS inh 22.0, PfHsp90 set2 -169.2 and tim23-1 inh -6.0.
For O=C(Nc1ccccc1)C1C(c2ccccc2)C1(Cl)Cl (configuration not stated) the results were NLRP3 yeast inh 59.0*, tim10-1 inh 43.5*, TIM10 inh 25.4, SKKanGAS inh 20.1, PfHsp90 set2 -2.5, tim23-1 inh 55.0*, NALP3 yeast conf 71.8*, Casp1-ASC yeast 64.2*, NALP3 yeast rt 59.8*, tim10-1 conf 24.1 and tim23-1 conf 47.5*.

Assay outcomes as filed in PubChem BioAssay.
